# Results: ChEMBL document CHEMBL3988442, “University of Dundee, Small-Polar-MMV Screening Library” (2021)
# Out of some 69,000 compounds screened, about 1,000 (1.4%) showed an effect of 50% or more. The sample as a whole holds a higher share of strong results than the screen did.
# Test system: Leishmania donovani
# Experiment: Leishmania intramacrophage assay
# Format: functional, organism-based
# Set-up: scale not given: in the data most compounds retested in dose-response had high values
structure (smiles),measurement,setting,value
CC(C)N1C(=O)CC(NC(=O)c2cc(Cl)sc2Cl)C1=O (configuration not stated),Percent Effect,"30.3 µM, […]",8.109%
O=C(NCc1cccnc1)[C@@H]1C[C@H]2[C@H](CCN2c2ncccn2)O1.O=C(O)C(F)(F)F.O=C(O)C(F)(F)F,Percent Effect,"30.3 µM, […]",4.628%
COCC(NC(=O)NCc1cccc(C#N)c1)c1ccco1 (configuration not stated),Percent Effect,"30.3 µM, […]",13.13%
Cc1nc(CN2CCN(c3cncc(Cl)n3)CC2)no1,Percent Effect,"30.3 µM, […]",-1.637%
Cc1noc(CN2CCN(CCO)CC2)n1,Percent Effect,"30.3 µM, […]",9.212%
Cc1noc(CN2CCN(c3cncc(Cl)n3)CC2)n1,Percent Effect,"30.3 µM, […]",51.54%
Cc1nc2cc(C(=O)N3CCCC(n4cncn4)C3)ccc2n1C (configuration not stated),Percent Effect,"30 µM, 30.03 µM",12.85%
Fc1cccnc1N1CCCC(c2nccs2)C1 (configuration not stated),Percent Effect,"30.3 µM, […]",14.11%
Cc1ccccc1CN1CCC(NCC2CNc3ccnn3C2)CC1 (configuration not stated),Percent Effect,"30 µM, 30.03 µM",58.34%
Cc1cccc(CN2CCC(NCC3CNc4cc(C)nn4C3)CC2)c1 (configuration not stated),Percent Effect,"30.3 µM, […]",50.3%
Cc1cc2n(n1)CC(CNC1CCN(Cc3ccncc3)CC1)CN2 (configuration not stated),Percent Effect,"30.3 µM, […]",2.182%
Cc1cc2n(n1)CC(CNC1CCN(Cc3ccccn3)CC1)CN2 (configuration not stated),Percent Effect,"30.3 µM, […]",17.09%
OCc1ccccc1CNCC1CNc2ccnn2C1 (configuration not stated),Percent Effect,"30.3 µM, […]",22.72%
Cc1cc2n(n1)CC(CNC1CCN(Cc3ccccc3C)CC1)CN2 (configuration not stated),Percent Effect,"30 µM, 30.03 µM",54.12%
Cc1cc2n(n1)CC(CNC1CCN(c3ccccn3)CC1)CN2 (configuration not stated),Percent Effect,"30.3 µM, […]",-5.394%
c1ccc(Cn2cccn2)c(CNCC2CNc3ccnn3C2)c1 (configuration not stated),Percent Effect,"30 µM, 30.03 µM",46.43%
Cc1cc2n(n1)CC(CNC1CCN(CCc3ccccc3)CC1)CN2 (configuration not stated),Percent Effect,"30.3 µM, […]",15.82%
O=C(c1cscn1)N1CCc2ncnc(-c3ccncc3)c2CC1,Percent Effect,"30.3 µM, […]",15.49%
Cc1ncc2c(c1CNC(=O)C1(c3ccc(F)cc3)CC1)CCNC2,Percent Effect,"30.3 µM, […]",8.933%
Oc1cc(CN2CCC(O)(Cn3ccnc3)CC2)nc2ccc(F)cc12,Percent Effect,"30.3 µM, […]",12.45%
Cc1nc(CN2CCCC(N(C)Cc3c(C)noc3C)C2)no1 (configuration not stated),Percent Effect,"30 µM, 30.03 µM",36.91%
COc1ccc(C(=O)N2CCCCC2c2nc(C)cs2)nn1 (configuration not stated),Percent Effect,"30 µM, 30.03 µM",9.548%
O=C(C1CNCCO1)N1CCCC(c2ccccc2)(c2ccccc2)C1 (configuration not stated),Percent Effect,"30.3 µM, […]",80.57%
CCn1c(CC2CCN(C(=O)C3CNCCO3)CC2)nn(C)c1=O (configuration not stated),Percent Effect,"30.3 µM, […]",-9.405%
O=C(C1CNCCO1)N1CCC(c2cc(N3CCCC3)ncn2)CC1 (configuration not stated),Percent Effect,"30.3 µM, […]",-9.261%
O=C(NCc1cccnc1)[C@@H]1CC[C@@H]2[C@@H](CCN2c2ncccn2)O1.O=C(O)C(F)(F)F.O=C(O)C(F)(F)F,Percent Effect,"30.3 µM, […]",42.67%
Cc1cccc(CN2CC[C@H]3O[C@H](C(=O)Nc4cnccn4)CC[C@H]32)n1.O=C(O)C(F)(F)F.O=C(O)C(F)(F)F,Percent Effect,"30.3 µM, […]",32.33%
O=C(NCc1cccnc1)[C@@H]1CC[C@@H]2[C@@H](CCN2c2ncc(F)cn2)O1.O=C(O)C(F)(F)F.O=C(O)C(F)(F)F,Percent Effect,"30.3 µM, […]",56.7%
O=C(NCc1cccnc1)[C@H]1CC[C@@H]2[C@@H](CCN2c2ncccn2)O1.O=C(O)C(F)(F)F.O=C(O)C(F)(F)F,Percent Effect,"30.3 µM, […]",6.718%
O=C(Nc1cnccn1)[C@@H]1CC[C@@H]2[C@@H](CCN2Cc2nccs2)O1.O=C(O)C(F)(F)F,Percent Effect,"30.3 µM, […]",-8.357%
Cc1csc(CN2CC[C@H]3O[C@H](C(=O)Nc4cccnc4)CC[C@H]32)n1.O=C(O)C(F)(F)F.O=C(O)C(F)(F)F,Percent Effect,"30.3 µM, […]",50.68%
CC(C)CN1CC(O)CN(S(=O)(=O)c2ccccc2)CC1=O (configuration not stated),Percent Effect,"30.3 µM, […]",-1.941%
CN(Cc1ccncc1)C(=O)NCc1nnc2n1CCCCC2,Percent Effect,30 µM,-1.906%
COCCn1cc(NCc2cn(C)nc2-c2ccncc2)cn1,Percent Effect,"30.3 µM, […]",4.13%
O=C(O)C(F)(F)F.OCCN1CCOC2(CCCN(c3cccc(F)c3)C2)C1 (configuration not stated),Percent Effect,"30 µM, 30.03 µM",37.14%
Cc1ccc(C2CSCCN2C(=O)c2cccs2)o1 (configuration not stated),Percent Effect,"30.3 µM, […]",15.58%
CC(C)CN1CC2(CCN(C(=O)c3cn4cccnc4n3)CC2)CC1=O,Percent Effect,"30.3 µM, […]",-23.89%
CCN1CC2(CCC1=O)CCN(C(=O)c1cn3cccnc3n1)CC2,Percent Effect,"30.3 µM, […]",50.01%
CN1CC2(CCN(C(=O)c3cn4cccnc4n3)CC2)CC1=O,Percent Effect,"30.3 µM, […]",-9.039%
CCOCc1cnc2n1CCN(C(=O)Cc1ccco1)C2C (configuration not stated),Percent Effect,"30.3 µM, […]",17.38%
CCOCc1cnc2n1CCN(C(=O)Cc1cccs1)C2C (configuration not stated),Percent Effect,"30.3 µM, […]",53.58%
CC1c2ncc(Cn3cncn3)n2CCN1C(=O)Cc1cccs1 (configuration not stated),Percent Effect,"30.3 µM, […]",31.82%
Cl.c1cnc(Nc2cncc(C3CCCN3)n2)cn1 (configuration not stated),Percent Effect,"30.3 µM, […]",5.876%
Cc1cnc(N2CCC3(CC2)CC(NC(=O)N(C)C)CO3)nc1 (configuration not stated),Percent Effect,"30.3 µM, […]",5.267%
CCCNC(=O)c1cc2c(s1)CCN2c1ncccn1,Percent Effect,"30.3 µM, […]",24.35%
O=C(NCC1CC1)c1cc2c(s1)CCN2c1ncccn1,Percent Effect,"30.3 µM, […]",54.07%
O=C(NCCN1CCCC1)c1cc2c(s1)CCN2c1ncccn1,Percent Effect,"30.3 µM, […]",35.65%
